# From PubChem BioAssay
# TIM10 inh: inhibits growth of TIM10 yeast strain | hit rate 1.4% among 330,000 | AID 463195 | inhibition, % at 10 µM | S. cerevisiae TIM10 strain growth, BacTiter-Glo luminescence, 24 h;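 active means inhibition of 40% or more at the single tested concentration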;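 further: wild-type TIM10 isogenic control strain grown at permissive 25 °C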
# V-ATPase pH: regulators of yeast V-ATPase proton transport; hit rate 0.37% among 350,000; response, % at 10 µM; S. cerevisiae, pHLuorin cytosolic pH fluorescence; in the data active means response mostly above about 7.3%, no sharp cut-off; inactive means mostly below about 5.4%; further: actives read high
# tim23-1 inh: inhibits growth of tim23-1 mutant yeast. inhibition, % at 20 µM. hit rate 1.3% among 330,000. AID 463212. S. cerevisiae tim23-1 growth, BacTiter-Glo luminescence, 24 h;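 active means growth inhibition of the mutant yeast at or above 50%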;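 further: temperature-sensitive mutant grown at 25 °C; plate controls were DMSO-treated mutant yeast for no effect and medium wells lacking yeast for full effect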
# tim10-1 inh: growth inhibitors of tim10-1 mutant yeast | inhibition, % at 20 µM | hit rate 2.2% among 330,000 | AID 463190 | S. cerevisiae tim10-1 ts strain growth, BacTiter-Glo, 24 h;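 active means inhibition of at least 40%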;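 further: mutant grown at 25 °C; 0% = DMSO wells with yeast and 100% = wells holding no yeast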
# SKKanGAS inh: inhibitors of SKKanGAS S. pyogenes growth in kanamycin (SK-promoter or general growth effect); BacTiter-Glo, 6 h; inhibition, % at 7.5 µM; hit rate 1.3% among 300,000;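 active means mean replicate score, as percent of positive control median, at least 50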;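 further: strain carries kanamycin resistance gene driven by streptokinase promoter and grows in 40 µg/ml kanamycin; loss of luminescence reflects streptokinase promoter inhibition or plain growth inhibition; 0% = median of DMSO wells and 100% = positive control at its reference dose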
# PfHsp90 yeast 2: inhibits growth of yeast expressing Plasmodium falciparum Hsp90; hit rate 0.32% among 310,000; S. cerevisiae expressing PfHsp90, BacTiter-Glo ATP, 48 h; yeast lacking PDR1 and PDR3 efflux regulators; inhibition, % at 9.4 µM;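 active means every replicate shows inhibition above about 80%, whatever the replicate mean, limit read from the data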;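 further: 0% = DMSO neutral controls and 100% = 20 µM radicicol positive controls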
# Active calls of the source: *; nt = not tested or not shown. Hits are enriched below; roughly 4.6% of the tested compounds scored in any of these assays.
SMILES,TIM10 inh,V-ATPase pH,tim23-1 inh,tim10-1 inh,SKKanGAS inh,PfHsp90 yeast 2
Cc1cc(N(C)C)ccc1N=Nc1ccc2ncccc2c1,-1,-1,18,25,54*,18
CC[C@H]1OC(=O)C[C@@H](O)[C@H](C)[C@@H](O[C@@H]2O[C@H](C)C[C@H](N(C)C)[C@H]2O)[C@@H](CC=O)C[C@@H](C)C(=O)C=C[C@]2(C)O[C@H]2[C@@H]1C,nt,nt,nt,nt,111*,nt
CC(C(=O)NC1C(=O)N2C(C(=O)O)=C(CSc3nnnn3C)CSC12)n1cc(Cl)cn1 (stereo not drawn),6,1,2,9,105*,-21
Cc1cccc(NC(=O)c2nc[nH]c2C(=O)N[C@@H](CC(C)C)C(=O)OC(C)(C)C)c1,17,1,41,24,100*,-10
CCc1ccc(NCCC(=O)c2ccc(Br)cc2)cc1,-24,15*,-3,4,-2,29
COc1cc(/C=C/C(=O)OCC(=O)N2c3ccccc3NC(=O)C2(C)C)cc(OC)c1OC,3,-2,10,6,nt,nt
CCc1cc2c3c(c1)/C(=C1/SC(N)=NC1=O)C(=O)N3C(C)(C)C=C2C,17,-1,21,13,-14,-1
Cc1cc(C)c2sc(NNC(=O)c3ccc(S(=O)(=O)N4CCc5ccccc5C4)cc3)nc2c1,18,-2,28,25,65*,43
CCOC(=O)c1sc(NC(=S)NC(=O)C2CCCC2)cc1C,20,-2,17,11,-26,31
Cc1ccc(C)c(CN2CCCN(Cc3cc(C)ccc3C)S2(=O)=O)c1,3,-1,11,4,72*,13
Nc1ncc(Br)cc1S(=O)(=O)Nc1cc(C(F)(F)F)cc(C(F)(F)F)c1,12,-1,25,25,64*,-4
O=C1NC(=Nc2cccnc2)S/C1=C\c1cccc(F)c1,15,0,16,1,45,-11
Oc1ccc(Cl)c2cccnc12,nt,2,nt,nt,nt,108*
O=C(c1cc(COc2ccc(F)cc2Cl)on1)N1CCCCC1c1cccnc1 (stereo not drawn),26,1,43,39,-1,21
COc1ccc(-c2nc(/C=C3\C(C)=Nc4ccccc43)c(O)o2)cc1,22,2,22,30,58*,-2
COc1ccc(-c2coc3cc(O[C@@H]4O[C@H](CO)[C@@H](O)[C@H](O)[C@H]4O)ccc3c2=O)cc1,-1,9,0,-5,nt,-4
Cc1ccc(C(=O)/C=C/c2ccc(Br)cc2)o1,3,-2,7,1,-4,52
COCC(=O)NNC(=O)c1ccccc1OC,-6,4,-7,4,-8,-7
O=C(NCC(c1ccco1)N1CCc2ccccc2C1)C(=O)Nc1ccc(F)cc1F (stereo not drawn),-3,3,24,10,2,11
CC(=O)Nc1ccc(NC(=O)C(C)Oc2ccc(Cl)cc2Cl)cc1 (stereo not drawn),30,0,40,37,0,-8
O=C(Nc1nccs1)c1sc2cc(Cl)ccc2c1Cl,1,-6,1,26,66*,nt
CCC(C)NC(=O)CSc1nnc(-c2cc(-c3cccs3)nc3ccccc23)o1 (stereo not drawn),5,nt,9,25,6,6
O=C(NNC(=O)c1cc(-c2ccc(Cl)cc2)nc2ccccc12)c1csc(N2CCOCC2)n1,6,2,19,15,60*,nt
Cc1cc(C)c2[nH]c(O)c(N=Nc3ccc(C(=O)O)cc3)c2c1,-7,-2,-7,-12,74*,5
COc1cc(C(=O)NNC(=S)NC(=O)c2ccccc2C)cc(OC)c1OC,8,1,-5,22,60*,-13
SMILES,TIM10 inh,V-ATPase pH,tim23-1 inh,tim10-1 inh,SKKanGAS inh,PfHsp90 yeast 2
Cc1ccc2c(CC(=O)NCCc3ccc(S(N)(=O)=O)cc3)coc2c1,-12,0,2,-6,-5,-8
CCN1C(=O)[C@H]2[C@@H](c3ccc(-c4ccccc4)cc3)N3CCC[C@@]3(C(=O)OC)[C@H]2C1=O,-8,-3,-11,28,3,18
Cc1ccc(S(=O)(=O)N2CCC[C@H]2C(=O)NC2CCCCC2)cc1,nt,-1,nt,nt,nt,-5
Cc1cccc(N2CCN(C(=O)CCc3nc4ccccc4c(=O)[nH]3)CC2)c1C,-8,1,-16,-9,nt,-25
Cc1nc2ccccc2n1Cc1ccccc1,7,-2,2,5,-1,4
O=c1[nH]c(-c2ccccn2)nc(C(F)(F)F)c1Br,34,1,-12,16,12,90*
O=S(=O)(Nc1ccc(-c2csc(-c3ccccc3)n2)cc1)c1ccc(F)cc1,38,-4,49,21,98*,nt
CC(/C=C1\SC(=S)N(CCCC(=O)Nc2ccc(C(=O)O)c(O)c2)C1=O)=C\c1ccccc1,nt,nt,nt,nt,100*,nt
O=C(CSC(=S)N1CCN(c2ccccc2)CC1)Nc1nc(-c2ccccc2)c(-c2ccccc2)o1,9,4,13,8,-2,-1
Cc1ccc2nc(N3CCN(C)CC3)c(C#N)cc2c1,5,2,17,8,-3,nt
CC(=O)NC(c1cccs1)c1cc(F)c2cccnc2c1O (stereo not drawn),8,0,50,40,nt,-13
Cc1cccc(NC(=O)C2(c3ccccc3)CC2(Cl)Cl)c1 (stereo not drawn),23,5,26,39,6,-8
Nc1nonc1-n1nnc(C(=O)N/N=C/c2ccc(OCc3cccc(Cl)c3)cc2)c1CN1CCCCC1,-4,0,5,6,18,2
Cc1ccc(C(=O)NNC2=Nc3cccc4cccc2c34)cc1,-20,4,-10,-18,58*,-116
Oc1c(N=NC(=S)Nc2ccccc2F)c2ccccc2n1Cc1cccc(Cl)c1,11,-1,8,20,52*,-23
CN(C)C(=O)CSc1nnc(-c2ccc(S(=O)(=O)N3CCCC3)cc2)n1C,7,3,6,-13,-1,6
O=C(/C=C/c1ccco1)Nc1nc(-c2ccccn2)cs1,-19,2,-30,-45,55*,-8
COc1ccc(C=Cc2ccc3ccccc3n2)c(OC)c1,nt,-3,nt,nt,nt,nt
O=C(COC(=O)[C@@H]1CCCN1C(=O)c1cccs1)Nc1cccc(Cl)c1,17,3,37,11,nt,-35
COC(=O)c1ccccc1NC(=S)NC(=O)COc1ccc(C)cc1,9,-1,3,-2,7,-23
CCC(=O)Nc1ccc(-c2ccc(NC(=O)CC)c(OC)c2)cc1OC,19,3,19,10,-11,-1
CC(C)(C)c1ccc(-c2cc(C(=O)NNC(=O)Nc3ccccc3)c3ccccc3n2)cc1,9,-1,0,30,56*,11
